Experiment [1] is described as follows: NCI Yeast Anticancer Drug Screen. Data for the rad50 strain (AID 155).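 Also: 0% = growth of vehicle-only cultures of the same strain.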 The settings on record: S. cerevisiae rad50 strain growth inhibition; at 50.0 µM; hits give high values. In outline:
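Compounds were tested on a yeast strain with an engineered DNA damage repair alteration; the reported value is growth inhibition normalised to vehicle treatment.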

Experiment [2] can be described thus: NCI Yeast Anticancer Drug Screen. Data for the mec2-1 strain (AID 157). To be noted: S. cerevisiae mec2-1 strain, at 50.0 µM, hits give high values. In outline:
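Strain: mec2-1 (DNA repair/cell cycle alteration). Compound exposure, then growth measured; inhibition expressed relative to vehicle.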

Experiment [3] is described as follows: NCI Yeast Anticancer Drug Screen. Data for the sgs1 mgt1 strain (AID 161).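 Also: 0% = growth of cultures given vehicle only.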 To be noted: S. cerevisiae sgs1 mgt1 strain, at 50.0 µM, hits give high values. The method in brief: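 Inhibition of yeast growth, normalised to vehicle-treated controls, is reported for a strain bearing genetic alterations in DNA damage repair.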
The nature of experiment [4]: NCI Yeast Anticancer Drug Screen. Data for the cln2 rad14 strain (AID 165).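 Also: 0% = growth equal to vehicle treated cultures.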 The settings on record: S. cerevisiae cln2 rad14 strain, at 50.0 µM, hits give high values. In outline:
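Compounds are applied to the cln2 rad14 yeast strain, and growth is then compared with that of vehicle-treated cultures to give inhibition.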

The nature of experiment [5]: NCI Yeast Anticancer Drug Screen. Data for the bub3 strain (AID 167). The settings on record: S. cerevisiae bub3 mutant strain, at 50.0 µM, hits give high values. The method in brief:
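Growth of a checkpoint-deficient yeast mutant is measured after compound exposure. Values represent inhibition relative to vehicle.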

A short description of experiment [6]: NCI Yeast Anticancer Drug Screen. Data for the mlh1 rad18 strain (AID 175). To be noted: S. cerevisiae mlh1 rad18 strain growth inhibition; at 50.0 µM; hits give high values. In outline: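 Read-out is yeast growth inhibition, calculated against vehicle-only controls. The compound was applied to a strain engineered with DNA damage repair alterations.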

The panel holds about 79,000 compounds, 15% with a hit somewhere; the sample as a whole holds those more often. Values without a mark were called inactive. Activity calls are given as the source filed them. Rule as the data show it: active = growth inhibition above about 70%; inactive = the rest.

For `CC(=O)OCC(=O)c1ccccc1`, the growth inhibition was -10.8% in experiment [1]; 6.65% in experiment [2]; -3.8% in experiment [3]; -4.15% in experiment [4]; 30.5% in experiment [5]; -13.6% in experiment [6].
Turning to `CC(C)CCCC(C)C1CCC2C3CC=C4CC(C(=O)O)CCC4C3CCC12C` (configuration not stated), the growth inhibition in experiment [1] is 26.8%; in experiment [2], 21.6%; in experiment [3], 14.1%; in experiment [4], 21.2%; in experiment [5], -3.5%; in experiment [6] it was 22.6%.
For `O=C(NC(=S)c1ccccc1)Nc1ccccc1`, the growth inhibition in experiment [1] was 2.1%; in experiment [2] it was 37.5%; in experiment [3], 6.85%; in experiment [4], -8.85%; in experiment [5], 24.4%; in experiment [6] it was 18.9%.
Consider `COc1ccc(CC2=NCCc3cc(OCc4ccccc4)c(OC)cc32)cc1OCc1ccccc1`, for which the growth inhibition is 66.8% in experiment [1]; 55% in experiment [2]; 52.5% in experiment [3]; 30.6% in experiment [4]; 78.5% (active) in experiment [5]; 93.8% (active) in experiment [6].
In the case of `COCC12CCC(OC)C34C5CC6(O)C(OC)CC(OC(C)=O)(C5C6OC(=O)c5ccccc5)C(C(OC)C13)C4N(C)C2` (configuration not stated), the growth inhibition in experiment [1] is -24.5%; in experiment [2], -23.8%; in experiment [3], -26.5%; in experiment [4] it was -8.9%; in experiment [5] it was -1.45%; in experiment [6], -77.5%.
Regarding `CO[Si](C)(OC)c1ccccc1`, the growth inhibition in experiment [1] is -0.6%; in experiment [2], -23.8%; in experiment [3], -32.1%; in experiment [4] it was 13.2%; in experiment [5] it was -25.8%; in experiment [6], 2.75%.
With `O=[N+]([O-])c1nccn1COCCI`, the growth inhibition in experiment [1] is 7.25%; in experiment [2], 15.4%; in experiment [3], -0.2%; in experiment [4], 3.3%; in experiment [5] it was 7.75%; in experiment [6], 52.3%.
For `CS(=O)(=O)OC12CC3CC(CC(C3)C1)C2`, the growth inhibition in experiment [1] is 7.3%; in experiment [2], -9.1%; in experiment [3], -11.8%; in experiment [4], -26.5%; in experiment [5], -0.75%; in experiment [6], 5.55%.
`COC(=O)C1CCCCC1C(=O)OC` (configuration not stated): the growth inhibition in experiment [1] is -11.1%; in experiment [2] it was -14%; in experiment [3], 0.85%; in experiment [4], -16.6%; in experiment [5], -5.3%; in experiment [6] it was 6%.
With `Cc1nnc(-c2ccccc2)s1`, the growth inhibition in experiment [1] is 15.1%; in experiment [2] it was 12.3%; in experiment [3], -3.2%; in experiment [4] it was 12.1%; in experiment [5], -10.6%; in experiment [6] it was -7.45%.
For `CC(=O)c1ccc(N=NN2CCCC2)cc1`, the growth inhibition in experiment [1] is 30.2%; in experiment [2], 8.35%; in experiment [3] it was 17.1%; in experiment [4] it was 31.4%; in experiment [5], 34.2%; in experiment [6] it was 2.7%.
On to `COc1ccc2c(c1)OC[C@@H]1c3cc(O)c(OCc4ccccc4)cc3O[C@]21C`, for which the growth inhibition in experiment [1] is 9.9%; in experiment [2] it was 40.8%; in experiment [3] it was 10.3%; in experiment [4] it was 53.5%; in experiment [5], 21.7%; in experiment [6], -26%.
In the case of `CCOC(=O)NC(=O)c1cn(CC(=O)NCC(=O)NCC(=O)N2CCN(CCn3c(C)nc(C(N)=O)c3N)CC2)c(=O)[nH]c1=O`, the growth inhibition was 12.8% in experiment [1]; 8.9% in experiment [2]; 5.25% in experiment [3]; -18.8% in experiment [4]; 2.75% in experiment [5]; -4.85% in experiment [6].
Consider `COc1cc2c(cc1OC)C(=O)/C(=C/c1ccccc1)C2`, for which the growth inhibition in experiment [1] was -16.4%; in experiment [2], -0.85%; in experiment [3] it was -6.4%; in experiment [4], 15.2%; in experiment [5] it was 36%; in experiment [6], 9.6%.
Consider `O=C(NC(=S)c1ccco1)NS(=O)(=O)c1ccc(Cl)cc1`, for which the growth inhibition in experiment [1] is 8.35%; in experiment [2] it was 7.05%; in experiment [3] it was 12.2%; in experiment [4] it was 16.2%; in experiment [5], 20.4%; in experiment [6], 29.4%.
On to `Cc1cc(N(CCOS(C)(=O)=O)CCOS(C)(=O)=O)ccc1C=Nc1ccc(C(=O)O)c(O)c1`, for which the growth inhibition was 82.8% (active) in experiment [1]; 86.8% (active) in experiment [2]; 46% in experiment [3]; 77.5% (active) in experiment [4]; 19.2% in experiment [5]; 88% (active) in experiment [6].
Turning to `O=C(O)C(Cc1ccccc1)NS(=O)(=O)Cc1ccccc1` (configuration not stated), the growth inhibition in experiment [1] was -14.1%; in experiment [2], -8.45%; in experiment [3], -4.5%; in experiment [4], -4.9%; in experiment [5] it was -8.2%; in experiment [6], -2.15%.
With `FC(F)(F)c1cccc(NC(=S)SCc2ccc(Cl)c(Cl)c2)c1`, the growth inhibition in experiment [1] was 98.3% (active); in experiment [2], 98.8% (active); in experiment [3], 98.8% (active); in experiment [4] it was 99.1% (active); in experiment [5], 98% (active); in experiment [6] it was 98.2% (active).
Take `Cc1ccc(NC(=O)CSc2nnc(Cc3ccccc3)o2)c(C)c1`: the growth inhibition in experiment [1] was -26.8%; in experiment [2], -63.2%; in experiment [3] it was -57.8%; in experiment [4], -22.8%; in experiment [5], -3.3%; in experiment [6] it was -54.9%.
Take `O=C1/C(=C/c2ccc(Cl)cc2)COc2ccc(Br)cc21`: the growth inhibition in experiment [1] was 26.1%; in experiment [2], 4.85%; in experiment [3] it was -5.1%; in experiment [4] it was 6.7%; in experiment [5], 1.8%; in experiment [6] it was -2.45%.
Turning to `O=CNCC(=O)Nc1ccccc1`, the growth inhibition in experiment [1] is -8.4%; in experiment [2] it was -2.45%; in experiment [3], -3.45%; in experiment [4], -6.9%; in experiment [5], 10.8%; in experiment [6], -10.4%.
`O=C(O)C(CCS)(c1ccccc1)c1ccccc1`: the growth inhibition in experiment [1] is 17.2%; in experiment [2], -5.7%; in experiment [3], 0.3%; in experiment [4], 20.2%; in experiment [5], 2.15%; in experiment [6] it was 2%.

Source of the values: PubChem BioAssay (NCI).
